Consider 40 compounds from PubChem BioAssay (NCATS).

Each structure is given as a SMILES string. Inconclusive results are not listed. Entries that show only a call come without a potency. Calls of active or inactive are those of the source. The call rests on the fitted dose curve; in most records, active means well fitted curve in the direction sought with a large enough effect in the signal ratio, with a control signal flat (not every such curve was filed as active); inconclusive means small, poorly fitted or top-dose-only effect, or a change in a side signal; inactive means no such curve, though single readings can be large or run the other way; the % refers to the signal ratio.
Potency means the concentration at half of the fitted maximal effect.

This experiment is described as follows: qHTS Assay for Identification of Small Molecule Inducers of Hypoxia Response (AID 2120). The settings on record: hypoxia response reporter cells, beta-lactamase ratio readout; series mostly up to 104 µM. The text has this:
NIH Chemical Genomics Center [NCGC]
NIH Molecular Libraries Screening Centers Network [MLSCN]
National Institutes of Environmental Health Sciences [NIEHS]
National Toxicology Program [NTP]
Hypoxia-inducible factor-1 (HIF-1) is the major hypoxia-regulated transcription factor that controls cellular responses to low oxygen concentration. HIF-1 is composed of two subunits: hypoxia responsive HIF-1a and constitutively expressed HIF-1b, which is also known as aryl hydrocarbon receptor nuclear translocator. During hypoxic conditions, HIF-1a heterodimerizes with HIF-1b and translocates into the nucleus where the HIF-1 complex binds to the hypoxia-response element (HRE) and activates expression of target genes such as VEGF (vascular endothelial growth factor). The HIF-1 pathway is essential to normal growth and development, and is involved in the pathophysiology of cancer, inflammation, and ischemia.
Using a beta-lactamase reporter-gene under control of the hypoxia response element, a cell-based assay [CellSensor(TM) HRE-bla ME-180 developed by Invitrogen Corp.] was used to measure hypoxia-induced signaling. Library compounds were measured for their ability to induce the reporter gene activity. Compounds were screened in a titration series in 1536-well format. The inducers were identified based on the AC50 values derived from the screening data.
NCGC Assay Protocol Summary
2500 cells/5uL in Opti-MEM medium containing 0.5% dialyzed FBS, 0.1 mM NEAA, 1 mM sodium pyruvate and 10 mM HEPES was dispensed into 1536-well plates and cells were cultured at 37 degrees Celsius for 4-5 hours and then 23 nL of compounds or DMSO were delivered to each well using a pin tool. The plates were incubated at 37 degrees Celsius for 17 hours. 1 uL of CCF4-dye mixture was added to each well. After incubated at room temperature for 2.5 hours the plates were measured on an EnVision plate reader at Excitation 405nm, Emission1=460nm and Emission 2=530nm. The %Activity was determined from the ratio of 460nm/530nm.
Background: In qHTS, concentration-response curves come from the screen itself.
As to `Cc1cccnc1`, the Potency entry is “inactive”.

Consider `Nc1ccccc1O`, for which the Potency result is “inactive”. Turning to `C[Si](C)(C)Cl`, the Potency entry was “inactive”.

Regarding `Oc1ccc(O)c2c(O)cccc12`, the Potency entry is “inactive”.

As to `c1ccc(CSCc2ccccc2)cc1`, the Potency entry is “inactive”. `O=[N+]([O-])c1ccccc1Nc1ccccc1`: the Potency result is “inactive”.

`O=C1OC(=O)c2ccccc21`: the Potency result was “inactive”. The result for `Oc1ccc2c(c1)OCO2` reads “inactive”; that for `C=CC1CO1` (stereo not given), “inactive”; that for `O=[N+]([O-])c1cccc(I)c1`, “inactive”. `CCCCC(CC)COP(=O)(OCC(CC)CCCC)OCC(CC)CCCC` (stereo not given): the Potency entry was “inactive”.

As for `CCN(CC)c1ccc2c(C)cc(=O)oc2c1`, the Potency is 44.7 µM (active). Next, `CCC(Cl)CC(Cl)C(Cl)C(Cl)C(Cl)C(C)Cl` (stereo not given): “inactive”. Take `C/C=C/C=C/C=O`: the Potency entry was “inactive”.

On to `Nc1ccc(N=Nc2ccccc2)c(N)c1`, for which the Potency result was “inactive”. As for `CCCCOC(=O)COc1ccc(Cl)cc1Cl`, the Potency entry was “inactive”. `C=C(C#N)C(=O)OCC`: the Potency result is “inactive”. For the compound `CN(C)c1ccc(C(=N)c2ccc(N(C)C)cc2)cc1`, the Potency result is “inactive”.

As for `O=C=Nc1ccc(Cl)c(Cl)c1`, the Potency result is “inactive”. Regarding `O=[N+]([O-])c1cc(Cl)c(Cl)c(Cl)c1Cl`, the Potency entry was “inactive”. As for `c1ccc2c(c1)ccc1ccccc12`, the Potency result was “inactive”. Regarding `Nc1ccc2c(c1)C(=O)c1ccccc1C2=O`, the Potency entry is “inactive”. For `O=c1[nH]ncc2ccccc12`, the Potency entry is “inactive”. On to `Nc1cnn([C@@H]2O[C@H](CO)[C@@H](O)[C@H]2O)c(=O)n1`, for which the Potency result was “inactive”. For the compound `c1ccncc1`, the Potency result was “inactive”.

Turning to `COc1ccc(C(=O)Nc2ccccc2)cc1[N+](=O)[O-]`, the Potency result was “inactive”.

Take `CCc1ccc(C(c2ccc(CC)cc2)C(Cl)Cl)cc1`: the Potency entry was “inactive”. In the case of `S=C(NC1CCCCC1)NC1CCCCC1`, the Potency result is “inactive”. Next, `CC(=O)OC1CC(C)OC(C)O1` (stereo not given): “inactive”; `CCCCCCCCOc1ccc(C(=O)O)cc1`: “inactive”; `Nc1cc([N+](=O)[O-])ccc1O`: “inactive”. As for `Cc1c(C(=O)O)c(O)cc2c1C(=O)c1c(O)c([C@H]3O[C@H](CO)[C@@H](O)[C@H](O)[C@H]3O)c(O)c(O)c1C2=O`, the Potency result is “inactive”.

As to `CC(/C=C/C=C(C)/C=C/C(=O)O)=C\C=C\C=C(C)\C=C\C=C(C)\C=C\C(=O)O`, the Potency result is “inactive”.

Regarding `O=C(O)c1ccc([N+](=O)[O-])cc1`, the Potency entry is “inactive”. Take `Brc1cc(Oc2cc(Br)c(Br)c(Br)c2Br)c(Br)c(Br)c1Br`: the Potency result is “inactive”.

In the case of `CC(=O)c1ccc(Cl)c(Cl)c1Cl`, the Potency entry was “inactive”. Consider `CCCC(=O)OC(=O)CCC`, for which the Potency entry is “inactive”. With `CCOc1ccc2nc(N)sc2c1`, the Potency entry is “inactive”. Turning to `Nc1ccc(N)c(Cl)c1`, the Potency result is “inactive”. With `CCNC(=S)NCC`, the Potency result was “inactive”.
